Experimental data published in ChEMBL document CHEMBL3988442, “University of Dundee, Small-Polar-MMV Screening Library” (2021).
The campaign covered roughly 48,000 compounds. About 13,000 (27%) showed an effect of 50% or more. The list shows a part of the results.

test system: Wolbachia pipientis; assay: Anti-Wolbachia Cell-Based Screen; type: functional; parameters: scale not given: in the data most compounds retested in dose-response had high values; conditions: 5 µM

SMILES	Percent Effect [%]
CC(C)C(=O)N1CCC(NCc2c(C(C)C)nn(C)c2N(C)C)CC1	-18.23
O=C(O)c1cccc(C2CCCN(S(=O)(=O)N3CCOCC3)C2)c1 (stereo not given)	13.32
CC(Cc1cccc(F)c1)C(=O)NS(=O)(=O)c1ccc2c(c1)OCCO2 (stereo not given)	-30.67
NCc1ccc(Oc2cccc(Cl)c2Cl)cc1	-2.508
Cc1noc(C)c1C(=O)N1CCCC1(C)C(=O)NC1CCCC1 (stereo not given)	82.14
COc1ccc2ccccc2c1CNCC1CCS(=O)(=O)C1.Cl (stereo not given)	9.511
Cc1nc(C)c(CNC[C@@]2(COc3cccnc3)C[C@@H](O)[C@@H](O)C2)s1.Cl.Cl	0.5308
CNc1ncc(C(=O)N2CC[C@@](O)(C3CCOCC3)[C@H](C)C2)cn1	-7.674
CC(=O)c1c(C)nn(CC(=O)N2Cc3cnc(C(C)(C)C)nc3C2)c1C	-8.133
CN(C(=O)c1ncn2c1CN(C)S(=O)(=O)c1ccccc1-2)C1CC1.O=C(O)C(F)(F)F	110.5
CN(CCCOc1ccccc1)Cc1nccn1C	-7.331
Cc1nnc(NCc2cccc(OCC3CCCO3)c2)c(C#N)c1C (stereo not given)	98.93
CCN(Cc1ccc2c(c1)OCCO2)C(=O)NC(C)Cn1ccnc1 (stereo not given)	1.976
COc1ccc(C2CC(=O)Nc3c2cnn3C)cc1 (stereo not given)	32.7
CN1CCOC(CNCc2nc(-c3ccccc3)cs2)C1 (stereo not given)	5.622
CCCS(=O)(=O)N1CC[C@H]2OCC[C@@]2(c2nnc(C)o2)C1	-9.465
CCc1nccn1C1CCCN(C(=O)CCc2nccs2)C1 (stereo not given)	3.707
O=C(CN1CCN(C(=O)c2cccc(-c3ccoc3)c2)CC1)C1CC1	-1.743
O=C(Nc1ccccc1)C1=NOC2(CCCN(C(=O)C3CCCC3)C2)C1 (stereo not given)	104.4
Cc1cnc(C(=O)N2CCC3(CCCN(c4nncs4)C3)C2)cn1 (stereo not given)	-22.67
O=C(O)C(F)(F)F.O=C(O)C(F)(F)F.O=C(O)C(F)(F)F.c1ccc(CN2CCc3c(COCC4CC4)cncc3C2)nc1	97.89
CN(C)C(=O)CN1CCC2(CC1)CC(=O)c1ccc3ccccc3c1O2	109.8
Cc1cccnc1NC(=O)CSc1ccc2c(c1)OCCO2	-1.464
COc1cccc(-c2cnnc(N(C)CCC3CCCCO3)n2)c1 (stereo not given)	-7.888
Cc1cc(C(=O)CN2C(=O)c3ccccc3CS2(=O)=O)c(C)[nH]1	11.78

SMILES	Percent Effect [%]
c1ccc(-c2nnc3sc(CCN4CCCC4)nn23)cc1	117
CN1CCN(C(=O)C2CCCc3[nH]ncc32)CC1 (stereo not given)	-8.316
c1csc(CNCC2COCc3c(-c4ccsc4)nnn3C2)n1 (stereo not given)	-12.98
O=C(C1CCC2(CCN(CC3CCOCC3)CC2)O1)N1CCCCO1.O=C(O)C(F)(F)F (stereo not given)	-16.72
Cc1ccc(C(C)NC(=O)N2CCN(S(C)(=O)=O)CC2)o1 (stereo not given)	16.96
O=S1(=O)COCCN1CCOc1ccc(F)cc1	-2.392
CC(C)c1nc(C2CCCN(C(=O)c3ccc4c(c3)COC4)C2)no1 (stereo not given)	126.8
CCS(=O)(=O)CC(=O)Nc1cccc2c1CN(CC(C)C)C2	-13.69
O=C(c1ccc2c(c1)[nH]c(=O)n2C1CCCC1)N1CCCSCC1	-3.459
Cc1cnn(C2CCCN(C(=O)c3ccn(C)c(=O)c3)C2)c1 (stereo not given)	-5.065
Cc1ccc(C)c2c(=O)cc(CN3CC[C@@H](N)[C@H](O)C3)[nH]c12	-6.693
O=C(c1ccc(F)cc1)N1C[C@@H]2CN(c3ncccn3)C[C@@H]2C1	2.652
CC(C)c1cc(NC(=O)c2ccc(NC3CC3)nc2)[nH]n1	-1.016
COc1ccc(F)cc1C(=O)N(C)[C@@H]1CC[C@@H](O)[C@@H]1O	132.3
COCCCC1(CO)CCCN(CCc2ccccn2)C1 (stereo not given)	15.21
CC(C)C(=O)NC(Cc1cc(N(C)C)nc(C2CC2)n1)c1ccccc1 (stereo not given)	86.08
CN(CCc1nc2ccccc2c(=O)[nH]1)CCC(F)(F)F	-6.377
Cc1nnc(N2C[C@H](Oc3ccccn3)[C@H]3OCCC[C@H]32)s1.O=C(O)C(F)(F)F.O=C(O)C(F)(F)F	-4.759
CCN(C(=O)c1nc2c(s1)CCCN2C)C(C)C	108.3
O=C(CO)N1C[C@H]2CC[C@@H]1CN(C1Cc3ccccc3C1)C2	-7.791
CC(C)[C@@H]1CN(c2ncc(F)cn2)C[C@H]1NC(=O)N(C)C	70.99
COc1ccc(CN2CCOC3(CCCN(C(C)=O)C3)C2)cc1.O=C(O)C(F)(F)F (stereo not given)	-1.413
Cn1cc(N2CC3(CCN(CC4CC4)C3)CC2=O)cn1.O=C(O)C(F)(F)F (stereo not given)	3.9
FC1(F)CCN(Cc2ccccn2)CC12CCN(c1ncccn1)C2.O=C(O)C(F)(F)F (stereo not given)	99.55
CC(=O)N1CCC(NC(=O)c2ccccc2-n2cnnn2)CC1	3.237

SMILES	Percent Effect [%]
Cc1nsc(N2CCCN(C(=O)c3ccc4[nH]ccc4c3)CC2)n1	-10.99
COc1ccc2cccc(CC(=O)NCCc3n[nH]c(=O)[nH]3)c2c1	-7.606
COc1ccc(C2CCCN2S(=O)(=O)c2cc(F)ccc2F)cc1 (stereo not given)	118.1
Cc1nc[nH]c1CN(Cc1ccccc1)Cc1nccs1	10.51
CC(C)N1CCc2[nH]nc(C(=O)N3CCN(C)CC3)c2C1.O=C(O)C(F)(F)F.O=C(O)C(F)(F)F.O=C(O)C(F)(F)F	-19.75
O=C(C1CC1)N1CC2(CCN(CC3CC3)CC2)c2cc(F)ccc21.O=C(O)C(F)(F)F	-39.82
CN(C)CC1CN(Cc2c(Cl)ccc3cccnc23)CCO1 (stereo not given)	-12.27
CC(C)(C)c1cnc(CN2CCC(NC(=O)Nc3ccccc3)CC2)o1	8.013
CC(=O)NCCC(=O)NCc1ccc(Br)cc1Cl	-2.805
C[S+]([O-])c1nncn1CC(=O)c1ccc(Br)cc1 (stereo not given)	-5.183
Cc1ccc(CN2CCN(Cc3nccn3C)[C@H]3CS(=O)(=O)C[C@H]32)o1	91.25
COCCC1(CO)CCCN(C(=O)c2ccc(C(C)C)[nH]c2=O)C1 (stereo not given)	9.971
c1cc(CNCc2cccc3c2OCCO3)cc(Cn2cncn2)c1	82.82
c1ccc2c(CC3CN(Cc4nccs4)CCO3)cccc2c1 (stereo not given)	-0.1296
CCCNC(=O)c1cc(Br)c2c(c1)OCCO2	-33.44
Cc1ccc2c(c1)CN(C(=O)c1cccs1)C(CN(C)C)CO2 (stereo not given)	64.15
O=C(C1CCOC1)N1CCC2(CC1)CN(c1ncccn1)CCO2.O=C(O)C(F)(F)F (stereo not given)	-29.34
c1cnn(CC2CCCN2c2ncnc3sccc23)c1 (stereo not given)	-19.57
Cc1ccccc1OC1CCN(C(=O)CNC(=O)N(C)C)CC1	13.16
CCS(=O)(=O)N1CCC(c2nnc(CN3CCCC3)n2C2CC2)CC1	-2.411
O=C(C(CNCc1ccncc1)c1ccccc1)N1CCOCC1 (stereo not given)	0.2839
CN(C)CCCn1ccc(-c2cccc(-c3cncnc3)c2)n1	-27.48
COc1ccc(CCN2CCCC2Cn2nc(C)nc2C)cc1 (stereo not given)	-8.655
Cn1cccc1C(=O)N1CCC(O)(CN2CCc3ccccc3C2)C1 (stereo not given)	119.3
Cc1nc(-c2ccccc2)cc2nn(CC(N)=O)c(=O)n12	117.5

SMILES	Percent Effect [%]
CN1CCN(C[C@H]2OC[C@@H]3CCN(C(=O)c4cnccn4)C[C@@H]32)CC1.O=C(O)C(F)(F)F.O=C(O)C(F)(F)F	-7.535
Cn1c(=O)n(C)c2nc(Br)c(CC(=O)c3ccccc3)n2c1=O	113.8
CC(C)N1CCCC(C(=O)NCCCc2cnn(C)c2)C1 (stereo not given)	-2.763
Cc1cnn(CC2CCCN2C(=O)c2cn(-c3ccccc3)nc2C)c1 (stereo not given)	-0.04653
CCn1ccc(-c2cc(NCCCOc3cccc(C)c3)nc(C)n2)n1	179.6
COCCN1C[C@@H](C)[C@@]2(COCCN(C(=O)c3cnc(C)cn3)C2)C1.O=C(O)C(F)(F)F	-26.1
O=C1NC2(CCN(CCc3ccccc3)CC2)CC1c1ccccc1 (stereo not given)	-3.919
N#Cc1cnc(NC2CCN(C(=O)C3CCCCC3)CC2)c(Cl)c1	1.1
O=C1NCCCC12CCN(c1nc3c(c(C(F)(F)F)n1)CCCC3)C2 (stereo not given)	-1.844
O=C(NCC(O)COc1ccc(F)cc1)C1(c2ccc(F)cc2)CC1 (stereo not given)	2.033
CS(=O)(=O)N1C[C@@H](Oc2ccccn2)[C@H]2OCCC[C@H]21.O=C(O)C(F)(F)F	12.05
CCN(Cc1noc(C)n1)C(=O)CCc1scnc1C	1.92
Cn1cccc(NC(=O)NCCc2cccc(O)c2)c1=O	2.871
Nc1nc2c(c(NC3CCCC3)n1)CCN(C(=O)C1CCOC1)CC2 (stereo not given)	4.82
Cc1ncc(-c2ccnc(N3CC[C@H](O)C3)n2)c(-c2cccnc2)n1	109
CCCc1n[nH]c(=O)n1[C@@H](CC)c1ccccc1	92.4
Cc1cc(C(=O)NC2CCc3c(ccc(=O)n3CC3CC3)C2)no1 (stereo not given)	117.2
COc1ccc(S(=O)(=O)N2CCC[C@@H]3CN(C(=O)C4CC4)C[C@@H]32)cc1	61.28
COc1cccc(CN2CCCCC2CN2CCOCC2)c1F (stereo not given)	24.12
COc1ccc(C2CN(c3nc(C)cc(C)n3)CCN2C(C)=O)cc1 (stereo not given)	87.97
CC(C(=O)Nc1ccc(N2CCCCC2)nc1)n1cncn1 (stereo not given)	95.56
COc1cc(CC(O)CO)c(OC)c2c1OCO2 (stereo not given)	13.41
CCCOCCOC(=O)c1ccc2c(c1)[nH]c(=O)n2C	-3.927
CN(Cc1ccccc1NCc1cccnc1)C(=O)c1cccs1	7.108
CCN(C)c1ncnc2c1CCN(C(=O)[C@H]1CCCO1)CC2	4.637
